The full list was thinned out, with hits kept by preference.
Dicer inh – inhibitors of human Dicer processing of pre-microRNA. cat-ELCCA pre-miR-21 Dicer processing, chemiluminescence; stronger effect = higher value. hit rate 6% among 47,000. z-score at 25 µM. Q9UPY3; in the data active = z-score above about 3, passing the limit was not always enough;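 note: plate controls were vehicle for no effect and no enzyme for full effect; higher signal means more uncleaved substrate so more Dicer inhibition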
Target sequence (Q9UPY3 whole entry, looked up): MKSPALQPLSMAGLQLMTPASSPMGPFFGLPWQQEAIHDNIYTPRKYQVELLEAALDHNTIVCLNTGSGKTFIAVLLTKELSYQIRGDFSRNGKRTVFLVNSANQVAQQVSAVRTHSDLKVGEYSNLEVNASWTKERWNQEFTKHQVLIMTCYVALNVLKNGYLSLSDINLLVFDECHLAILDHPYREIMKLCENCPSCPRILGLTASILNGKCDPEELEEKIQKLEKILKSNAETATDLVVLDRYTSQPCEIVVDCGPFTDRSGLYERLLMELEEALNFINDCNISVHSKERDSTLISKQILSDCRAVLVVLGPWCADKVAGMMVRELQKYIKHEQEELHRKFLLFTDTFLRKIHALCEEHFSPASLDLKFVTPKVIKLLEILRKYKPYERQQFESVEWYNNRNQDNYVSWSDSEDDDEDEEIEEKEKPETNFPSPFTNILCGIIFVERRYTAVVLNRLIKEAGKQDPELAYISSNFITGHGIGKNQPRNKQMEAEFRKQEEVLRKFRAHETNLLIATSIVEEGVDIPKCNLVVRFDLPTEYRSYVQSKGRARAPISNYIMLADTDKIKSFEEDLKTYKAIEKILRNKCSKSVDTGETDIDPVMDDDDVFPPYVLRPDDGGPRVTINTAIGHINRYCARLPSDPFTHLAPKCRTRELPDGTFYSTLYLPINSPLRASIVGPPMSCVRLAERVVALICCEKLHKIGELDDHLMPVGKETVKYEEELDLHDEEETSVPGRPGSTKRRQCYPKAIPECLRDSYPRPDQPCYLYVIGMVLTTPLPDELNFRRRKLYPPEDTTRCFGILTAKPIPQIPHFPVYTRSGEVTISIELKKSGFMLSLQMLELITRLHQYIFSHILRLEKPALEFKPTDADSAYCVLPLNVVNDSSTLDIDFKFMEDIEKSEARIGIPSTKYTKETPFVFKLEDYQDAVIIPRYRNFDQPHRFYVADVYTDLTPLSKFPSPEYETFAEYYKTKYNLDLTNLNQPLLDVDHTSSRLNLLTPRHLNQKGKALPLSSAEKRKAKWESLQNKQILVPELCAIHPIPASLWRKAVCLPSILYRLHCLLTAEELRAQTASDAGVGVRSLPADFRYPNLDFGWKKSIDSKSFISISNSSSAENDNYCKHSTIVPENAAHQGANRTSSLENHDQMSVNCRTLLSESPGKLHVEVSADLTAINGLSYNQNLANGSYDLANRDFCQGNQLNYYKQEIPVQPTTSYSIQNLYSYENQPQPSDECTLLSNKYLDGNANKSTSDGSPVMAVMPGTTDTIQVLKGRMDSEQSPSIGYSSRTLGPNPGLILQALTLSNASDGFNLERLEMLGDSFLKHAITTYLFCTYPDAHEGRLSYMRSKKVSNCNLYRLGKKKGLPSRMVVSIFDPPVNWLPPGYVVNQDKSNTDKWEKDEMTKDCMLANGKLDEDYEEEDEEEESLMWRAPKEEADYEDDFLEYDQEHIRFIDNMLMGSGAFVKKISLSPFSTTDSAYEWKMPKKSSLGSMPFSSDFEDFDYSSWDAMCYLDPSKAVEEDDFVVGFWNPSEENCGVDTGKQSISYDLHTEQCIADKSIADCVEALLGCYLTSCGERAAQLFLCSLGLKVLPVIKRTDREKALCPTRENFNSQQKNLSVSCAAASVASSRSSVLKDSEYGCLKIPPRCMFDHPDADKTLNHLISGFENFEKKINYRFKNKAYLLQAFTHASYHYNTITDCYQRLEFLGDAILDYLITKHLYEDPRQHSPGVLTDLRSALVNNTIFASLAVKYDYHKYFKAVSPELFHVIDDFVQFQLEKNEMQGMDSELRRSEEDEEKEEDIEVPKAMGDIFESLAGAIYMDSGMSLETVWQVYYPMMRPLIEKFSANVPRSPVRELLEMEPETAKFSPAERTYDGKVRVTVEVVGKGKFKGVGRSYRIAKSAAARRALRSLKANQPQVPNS
The depositor's hits bear a star.

SMILES	Dicer inh
O=c1c(Oc2ccccc2Br)c(C(F)(F)F)oc2cc(O)ccc12	1
Cc1cn2c(nc1=O)OC1[C@@H](O)[C@@H](CO)O[C@H]12 (stereo partly specified)	-0.45
C=CCC(Nc1cccc(Cl)c1)c1ccco1 (stereo unspecified)	-0.96
CCOC(=O)c1[nH]c2ccc(F)cc2c1NC(C)=O	2.4
NC(=S)c1ccc(C(F)(F)F)cc1Cl	-0.1
O=C1C(=O)N(CCCN2CCOCC2)C(c2ccccc2)/C1=C(\O)c1ccc(Br)cc1 (stereo unspecified)	2.3
CSc1nc2ccccc2n2cccc12	-0.96
O=C(c1ccco1)c1cn(CCOc2ccc(Cl)cc2)c2ccccc12	-0.39
O=C1CC(c2ccc(F)cc2)c2c(n[nH]c2-c2ccccc2)N1 (stereo unspecified)	3
OC1(c2ccc(Cl)cc2)CSc2nc3cc(C(F)(F)F)ccc3n21 (stereo unspecified)	0.2
C=CCSc1nc(N2CCOCC2)c2c(c1C#N)CC(C)(C)SC2	-0.83
CCOC(=O)/C(C#N)=C(\NC)SC	1.3
CCc1ccc(N2C(=O)C3NN=C(C(=O)OCc4ccccc4)C3C2=O)cc1 (stereo unspecified)	0.43
Cc1cc2ncc(-c3ccnc(SCC(=O)c4ccc(Cl)cc4)n3)c(C)n2n1	-0.37
CCCCCC(=O)Nc1nc2ccccc2s1	-1.3
CCCc1cnc(N2CCN(S(=O)(=O)c3sc4ccc(Cl)cc4c3C)CC2)nc1	-1.1
COc1ccc(NC(=O)Nc2cncc(C#Cc3ccccc3)c2)cc1	0.81
Cc1ccc(C(=O)CN2/C(=C(/O)c3ccccc3)C(=O)c3ccccc3S2(=O)=O)c(C)c1	-0.63
Cc1ccccc1NC(=S)N1CCCCC1C (stereo unspecified)	3.4*
COC(=O)C1=C(C)N(c2ccc(F)cc2)CC1=O	3.2*
CCOC(=O)c1[nH]c(C)c(C(=O)OCC)c1CC	0.48
Clc1ccc(Nc2cc(-c3ccccc3)nc3ncnn23)cc1	-0.01
CCC(C)NC(=O)CN1C(=O)c2ccccc2S1(=O)=O (stereo unspecified)	0.07
C=C1c2cccc(O)c2C(O)=C2C(=O)[C@]3(O)C(O)=C(C(N)=O)C(=O)[C@@H](N(C)C)[C@@H]3[C@@H](O)[C@H]12	23*
CCSC1=C(C#N)C(=O)NC(c2ccc(O)c(OC)c2)S1 (stereo unspecified)	-0.13
SMILES	Dicer inh
O=C(Nc1cccc(F)c1)N1CCN(c2ncccn2)CC1	1.8
Cc1ccc(N2C(=O)c3oc4ccccc4c(=O)c3C2c2cccc(O)c2)nc1 (stereo unspecified)	1.1
COC(=O)c1cc([N+](=O)[O-])nn1Cc1ccccc1	1.4
O=C(c1cnc2cc(-c3ccccc3)nn2c1)c1cc(Br)ccc1O	3.3*
COc1ccc(Br)cc1/C=N/Nc1nccc(C(F)(F)F)n1	1.1
O=S1(=O)/N=C(/O)c2ccccc2Sc2ccccc21	3.5*
O=S(=O)(CC(O)COc1ccc(Cl)cc1Cl)c1ccc(Cl)cc1 (stereo unspecified)	-1.3
O=C(c1cccs1)n1ccc(-c2ccc(C#Cc3ccccc3)cc2)n1	0.26
Cc1ccc(N2C(=O)c3ccccc3C2C(=O)c2cc(C)ccc2O)cc1 (stereo unspecified)	11*
CC1=C(C(=O)OCCc2ccccc2)C(c2cccs2)C2=C(CC(c3cccs3)CC2=O)N1 (stereo unspecified)	0.63
O=C(NCc1ccc(S(=O)(=O)N2C=CC(C(F)(F)F)=NCC2)s1)c1ccccc1	-0.61
Cc1cc(NC(=O)/C(C#N)=C/c2cc(Br)cs2)no1	0.43
Cc1ccc(S(=O)(=O)N2CCCCC2)cc1-c1nnc2c3ccccc3c(C)nn12	1.1
OC(CNCc1ccco1)COc1ccccc1 (stereo unspecified)	2.8
CC(C)c1ccc(C2C(C#N)=C(N)Oc3cc(O)ccc32)cc1 (stereo unspecified)	4.9*
CCCCn1c(SCC(=O)OC)nc2sc3c(c2c1=O)CCC3	4.3*
CC(=O)Nc1cc(C)c(NS(=O)(=O)c2ccc(C)cc2)c(C)c1	-1.1
S=c1[nH]c(=S)c2cnc(N3CCN(c4ccccc4)CC3)nc2[nH]1	0.45
COCCOC(=O)C1=C(C)NC2=C(C(=O)CCC2)C1c1ccc(C)s1 (stereo unspecified)	1
O=c1c2nnn(Cc3ccccc3Cl)c2ncn1Cc1ccc([N+](=O)[O-])cc1	1.6
CCCOc1ccccc1C1C(C(=O)OCC2CCCO2)=C(C)NC2=C1C(=O)CCC2 (stereo unspecified)	7
Cc1cccc(NC(c2ccccc2F)c2ccc3cccnc3c2O)n1 (stereo unspecified)	0.26
FC(F)(F)c1c2c(nc3cc(-c4ccco4)nn13)CCC2	-0.19
CCCc1nc2ccccc2n1CC(O)COc1cc(OC)cc(OC)c1 (stereo unspecified)	-1.4
Cc1ccc(S(=O)(=O)Nc2cc(C)ccc2C)cc1	0.42
SMILES	Dicer inh
CCCCc1c(C)nc(SC)[nH]c1=O	5.3*
c1ccc(-c2ccc(-c3cnc(-c4ccccc4)o3)cc2)cc1	1.9
CCCNC(=O)Cn1nc(C(F)(F)F)c(Br)c1C	-0.64
CSc1sc(-c2ccnc(SCC(N)=O)n2)c(-c2ccccc2)c1C#N	1.3
COc1cccc(NC(=O)Nc2nnc(COc3ccc(F)cc3)s2)c1	4.4*
O=c1c2ccccc2oc2cc(O)ccc12	0.39
Cc1cc2n(n1)C(c1cccc(Cl)c1)Nc1c(C)cccc1-2 (stereo unspecified)	6.2*
COc1ccc(-c2nc3c4c5c(sc4ncn3n2)CCCC5)cc1	0.04
COc1ccc(C2c3c(oc4ccccc4c3=O)C(=O)N2c2ccccn2)cc1 (stereo unspecified)	4.1*
CN(C)CCCNC(=O)C(=O)Nc1ccccc1Oc1ccc(Cl)cc1Cl	0.16
O=C(Nc1ccc(OCc2ccccc2)cc1)Nc1ccc2ccccc2n1	-1
O=C1Sc2ccc(S(=O)(=O)Nc3ccc(F)cc3)c3cccc1c23	3.5*
CC1(C)Cc2c(C#N)c(SCc3ccccc3)nc(N3CCOCC3)c2CO1	-1.2
CCOC(=O)N/N=C/c1cc(C(F)(F)F)cc(C(F)(F)F)c1	-0.34
Cc1ccc2c(c1)NC(c1ccccc1)C1=C(CC(C)(C)CC1=O)N2 (stereo unspecified)	-1.4
C=CCN1C(=O)C(O)(CC(=O)c2ccc3c(c2)OCO3)c2ccccc21 (stereo unspecified)	4.3*
Brc1ccc(-c2noc(CSc3nc4ccccc4[nH]3)n2)cc1	0.45
CCOC(=O)c1ccc2nc(C(F)(F)F)nc(N3CC(C)OC(C)C3)c2c1 (stereo unspecified)	-1.6
CCOC(=O)/C(=C/c1ccc(Cl)cc1)[N+](=O)[O-]	-0.96
Cc1cc(C)n2c(SC(CNS(=O)(=O)c3ccccc3)c3ccccc3)nnc2n1 (stereo unspecified)	2.2
Cc1cc(C)nc(Nc2ncc(O)n2-c2ccc(C)c(C)c2)n1	3.6*
COc1cc(C2C(C(=O)OCc3ccccc3)=C(C)NC3=C2C(=O)CCC3)cc(Br)c1O (stereo unspecified)	8.5
COCCOC(=O)C1=C(C)NC2=C(C(=O)CC(c3ccccc3)C2)C1c1ccccc1F (stereo unspecified)	8.1
Cn1[nH]c(=O)c2c(C(F)(F)F)ccnc21	-0.97
Clc1ccc2c(c1)C1CC(c3ccccc3)=NN1C(c1ccncc1)O2 (stereo unspecified)	15*
Nc1c(-c2ccc3ccccc3n2)c2ccc([N+](=O)[O-])cc2c(=O)n1Cc1ccccc1	-1.1
CC1=CC(C)C2COC(c3ccccc3O)C1C2C (stereo unspecified)	1.2
COc1ccc2nc(SCCN3CCOCC3)[nH]c2c1	1
CC(=O)Nc1ccc(S(=O)(=O)Nc2ccc(-c3csc(C)n3)cc2)cc1Cl	-0.43
COC(=O)c1c(NC(=O)COc2ccc(Cl)cc2)sc2c1CCCC2	-0.64
